# From the supplement of paper PMC6992640
# ± gives the standard deviation of the averaged measurements.
# System: WHIM30 (cells of a triple-negative basal-like breast cancer xenograft)
# Experiment: cell viability (% of vehicle); higher = less cytotoxic
# Conditions: 10 µM; 72 h
# 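Note: PDX cells carrying CMV promoter-driven luciferase, viability read as total photon flux per second by IVIS imaging following D-luciferin, vehicle control 0.1% DMSO.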
row,Compound,cell viability
1,Cc1cc(C2CCCCC2)n(O)c(=O)c1.NCCO [Ciclopirox ethanolamine],86.4 ± 7
2,Nc1cccc2c1C(=O)N(C1CCC(=O)NC1=O)C2=O (centres undefined) [Pomalidomide (CC-4047)],133.9 ± 0.79
3,COC1C(OC(N)=O)C(O)C(Oc2ccc3c(O)c(NC(=O)c4ccc([O-])c(CC=C(C)C)c4)c(=O)oc3c2C)OC1(C)C.[Na+] (centres undefined) [Novobiocin Sodium],116 ± 15
4,O=C1NC(=O)[C@@H](c2c[nH]c3ccccc23)[C@H]1c1cn2c3c(cccc13)CCC2 [Tivantinib (ARQ 197)],147 ± 26
5,CC(=O)N[C@H](Cc1ccc2ccccc2c1)C(=O)N[C@H](Cc1ccc(Cl)cc1)C(=O)N[C@H](Cc1cccnc1)C(=O)N[C@@H](CO)C(=O)N[C@@H](Cc1ccc(O)cc1)C(=O)N[C@H](CCCNC(N)=O)C(=O)N[C@@H](CC(C)C)C(=O)N[C@@H](CCCNC(=N)N)C(=O)N1CCC[C@H]1C(=O)N[C@H](C)C(N)=O [Cetrorelix],132 ± 7.8
6,COc1ccc(C=Cc2cc(OC)c(OC)c(OC)c2)cc1OP(=O)([O-])[O-].[Na+].[Na+] [Fosbretabulin (Combretastatin A4 Phosphate (CA4P)) Disodium],104 ± 5.7
7,COC(=O)NC(C(=O)NC(Cc1ccccc1)C(O)CN(Cc1ccc(-c2ccccn2)cc1)NC(=O)C(NC(=O)OC)C(C)(C)C)C(C)(C)C.O=S(=O)(O)O (centres undefined),148 ± 31
8,NC(=O)N1CCC(CC(=O)N2CCC(C3c4ncc(Br)cc4CCc4cc(Cl)cc(Br)c43)CC2)CC1 (centres undefined) [Lonafarnib],115 ± 7.2
9,C#C[C@]1(O)CC[C@H]2[C@@H]3CCC4=CCCC[C@@H]4[C@H]3C(=C)C[C@@]21CC [Desogestrel],71.8 ± 53
